AMA1 RON2 block: inhibitors of Plasmodium falciparum AMA1-RON2 interaction. AlphaScreen AMA1-biotinylated RON2 peptide binding. Potency, µM (top dose mostly 58.2 µM), without a hit: at the top dose activity change, negative = inhibition, actives largely listed as inhibitors. hit rate 0.2% among 360,000. AID 720542;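 note: 0% = vehicle wells and -100% = peptide control; nearly all actives have a fitted effect of over 45% in size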
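AMA1 (3D7) with his tag at 25 nM final met compounds first, then biotinylated RON2 peptide at 25 nM; detection used donor plus acceptor beads, 10 µg/mL apiece, read by AlphaScreen after 30 min at room temperature.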
FMDV antiviral: blocks foot and mouth disease virus; FMDV antiviral cell-based qHTS; Potency, µM (series often up to 57.9 µM), for the others: top-dose activity change, negative = inhibition, hits mostly inhibitors; hit rate 1.2% among 410,000; calls by dose curve; tested in HEK293T cells; note: read-out not given here; nearly all actives have a fitted effect of over 45% in size
AmpC inh detg: blocks E. coli AmpC beta-lactamase in detergent assay; P00811; hit rate 0.041% among 370,000; AmpC hydrolysis of nitrocefin, absorbance 480 nm, 0.01% Triton; Potency, µM (doses to about 114 µM), for the others: at the top dose activity change, negative = inhibition, usual class: inhibitors;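 note: 0% = no-compound wells and -100% = no-enzyme wells; nearly all actives have a fitted effect of over 25% in size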
Target sequence (P00811 whole entry, looked up): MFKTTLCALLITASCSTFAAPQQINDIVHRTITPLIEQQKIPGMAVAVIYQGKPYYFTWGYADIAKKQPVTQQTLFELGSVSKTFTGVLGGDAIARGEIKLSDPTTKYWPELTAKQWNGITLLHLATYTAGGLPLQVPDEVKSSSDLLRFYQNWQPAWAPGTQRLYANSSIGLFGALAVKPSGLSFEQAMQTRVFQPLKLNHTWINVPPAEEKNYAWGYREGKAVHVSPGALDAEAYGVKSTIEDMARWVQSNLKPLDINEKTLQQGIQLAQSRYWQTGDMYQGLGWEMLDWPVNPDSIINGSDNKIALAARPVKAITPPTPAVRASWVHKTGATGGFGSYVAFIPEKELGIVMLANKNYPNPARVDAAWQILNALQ
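AmpC (5.3 nM in the dispensed reagent) in 20 mM phosphate pH 7.0 with 0.01% (detergent screen) or 0.0001% Triton X-100 was preincubated with compounds for 15 min at room temperature. Nitrocefin was then added from an 800 uM solution, and hydrolysis was followed at 480 nm.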
Sm TGR block: blocks Schistosoma mansoni thioredoxin glutathione reductase; hit rate 3% among 360,000; Potency, µM (highest dose often 114 µM), inactives show top-dose activity change, negative = inhibition, hits mostly inhibitors; purified TGR, DTNB reduction, TNB absorbance 405 nm; note: nearly all actives have a fitted effect of over 60% in size
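TGR 20 nM + NADPH 100 uM (dispensed conc.), cpd preinc 15 min RT; start with NADPH (500 uM addition) then DTNB (15 mM addition). Kinetic TNB absorbance, 405 nm filter. Four-parameter Hill fit across titration.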
AmpC inh no detg: blocks E. coli AmpC beta-lactamase in detergent-free assay. P00811. AmpC nitrocefin hydrolysis, absorbance 480 nm, 0.0001% Triton. Potency, µM (series often up to 57.1 µM), without a hit: top-dose activity change, negative = inhibition, hits mostly inhibitors. hit rate 0.52% among 330,000. AID 485341;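 note: plate controls were no compound for no effect and no enzyme for full effect; nearly all actives have a fitted effect of over 20% in size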
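20 mM phosphate pH 7.0 + 0.01% (detergent screen) or 0.0001% Triton X-100; 5.3 nM AmpC reagent; cpd preinc 15 min RT; nitrocefin (800 uM stock) to start; A480 q20 s × 4 min; Activity was normalised to no-enzyme and no-compound control wells.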
Starred values were filed as active, the others as inactive; ? = inconclusive; nt = not tested or not shown; ! = repeats disagree. This is a sample that favours compounds with a hit; in the whole collection about 4.1% have one here. Unless noted, calls come from the whole dose curve; as a rule, active = well fitted curve in the direction sought with a large enough effect; inconclusive = small, poorly fitted or top-dose-only effect, or another doubt; inactive = no such curve, though single readings can be large; an effect the other way counts as inactive or inconclusive. Unless noted, % is set by controls: 0 for no effect and ±100 for the full control effect; potency is the fitted concentration of half-maximal effect.

SMILES | AMA1 RON2 block | FMDV antiviral | AmpC inh detg | Sm TGR block | AmpC inh no detg
CC1=C/C(=N\OS(=O)(=O)c2ccccc2)C(C(C)C)=CC1=O | ? | 28µM* | -6% | ? | -33%
Cc1ccc(NC(=S)Nc2cccc(S(=O)(=O)Nc3c(C)n(C)n(-c4ccccc4)c3=O)c2)cc1 | 9% | 26% | 1% | 50µM* | -37%
COc1ccc2sc(C)[n+](C)c2c1 | -15% | -2% | ? | 4% | 9%
O=C(COC(=O)/C=C/c1ccco1)NCc1ccc2c(c1)OCO2 | -15% | 6% | 4% | 35µM* | -26%
CC(=O)OCC1=C(C(=O)O)N2C(=O)[C@@H](NC(=O)Cc3ccccc3)[C@H]2SC1 | 34% | ? | nt | nt | nt
COc1cccc2c1CCC1=CC(=O)CC[C@@]12C | nt | -18% | nt | nt | nt
Fc1ccc(-[n+]2nc(Nc3ccccc3)sc2-c2c3ccccc3cc3ccccc23)cc1 | ? | 40µM* | 4% | -1% | -7%
Cc1cccc(NC(=O)CSc2nnc(-c3ccco3)c(-c3ccco3)n2)c1C | ? | -5% | -9% | 3.5µM* | ?
O=c1c2c3nc4ccccc4nc3n(/N=C/c3ccco3)c2ncn1CCC1=CCCCC1 | -9% | nt | 0% | 13µM* | -39%
COC(=O)c1cc(=O)n(Cc2ccco2)c(=Nc2ccc(F)cc2)s1 | -24% | 28µM* | 3% | ? | -23%
CCC(C)Nc1nc(C)nc2c1oc1ccccc12 (stereo not drawn) | -4% | ? | -10% | 2% | 3%
O=C(Nc1ncc2c(n1)CC(c1ccco1)CC2=O)c1ccco1 (stereo not drawn) | -1% | 8% | -9% | 20µM* | -26%
COC(=O)c1c(NC(=O)CN2C(=O)NC3(CCc4ccccc4C3)C2=O)sc2c1CCCCC2 (stereo not drawn) | -5% | -11% | -16% | 1% | 3.5µM*
O=C(CCN1CCCCC1)c1ccc2c(c1)OCCO2 | -10% | nt | -12% | 0% | -16%
CCCN1CC23C=CC(O2)C(C(=O)O)C3C1=O (stereo not drawn) | 0% | -8% | ? | -2% | 35µM*
CCCCOC(=O)/C=C\C(=O)NC(N)=O | 23% | 28µM* | -3% | ? | -17%
COc1cc(C(=O)NC(c2ccc(Cl)cc2)c2cc(Cl)c3cccnc3c2O)cc(OC)c1OC (stereo not drawn) | nt | -22% | 5% | 6% | nt
Cc1ccc(-n2c(CCC(=O)O)ccc2-c2cccs2)cc1C | -4% | 46% | 10% | 10µM* | -43%
N[C@H](C(=O)O)[C@@H]1CC(Cl)=NO1 | nt | -17% | nt | nt | nt
CCc1nnc(NS(=O)(=O)c2ccc(NC(=S)NC(=O)c3cccnc3)cc2)s1 | 29% | 0% | -3% | 18µM* | -23%
CCOc1ccc(C(=O)NC2C(=O)N3C(C(=O)O)=C(COC(C)=O)CSC23)cc1OCC (stereo not drawn) | 1% | -7% | ? | 22µM* | -16%
N#CC(C#N)=Cc1ccc(-c2ccccc2)o1 | nt | nt | -12% | ? | -22%
Cc1ccc(Nc2cc(C)nc3nc(C)nn23)c(C)c1 | 0% | 0.71µM* | ? | -8% | 1%
CCCCn1nc2cc(C(=O)NCc3cc(C(F)(F)F)cc(C(F)(F)F)c3)ccc2c1OC | -3% | -24% | 1% | 4% | 5.6µM*
CCOc1ccc(S(=O)(=O)N2CCC(N3CCN(Cc4ccc(F)cc4)C(=O)C3=O)CC2)cc1 | nt | -5% | -2% | 8% | nt
SMILES | AMA1 RON2 block | FMDV antiviral | AmpC inh detg | Sm TGR block | AmpC inh no detg
CC[n+]1c(/C=C2\C=C(C)CC(C)(C)C2)sc2ccccc21 | ? | ? | -8% | 14µM* | 16%
Cc1cccc(-c2nc(CS(=O)CC(=O)NCCc3ccccc3)c(C)o2)c1 (stereo not drawn) | -6% | 0% | ? | -25% | 98%
O=C(NC(=S)Nc1ccc2c(c1)OCCO2)c1ccccc1F | 26% | 15% | -10% | ? | -28%
Cc1c(CCOC(=O)CC23CC4CC(CC(C4)C2)C3)sc[n+]1Cc1ccccc1 | -1% | ? | -9% | -11% | 66%
COC(=O)[C@H](Cc1ccccc1)NC(=O)N1Cc2ccccc2C[C@H]1C(=O)OC | 7% | -1% | -12% | -2% | 33%
COc1ccc(CNCCc2ccc(Cl)cc2Cl)cc1 | 1% | -18% | -3% | -6% | -11%
O=C(O)c1ccccc1Oc1ccc(Oc2ccccc2)cc1 | -3% | 10% | -14% | 0% | -17%
Oc1ccc(/C=N/Nc2ccnc3cc(Cl)ccc23)cc1O | 2% | -3% | -8% | -2% | 11µM*
COc1ccc(CNc2cccc3[nH]c(C(F)(F)F)nc23)cc1 | 49% | -25% | 4% | 32µM* | -19%
Cc1ccc2c(c1)CN(CCC(=O)NCc1cc(C)n(C)n1)CC(C)O2 (stereo not drawn) | nt | -6% | nt | nt | nt
CCOc1cc(C(=O)Nc2ccc(-c3nnc4n3CCCCC4)cc2)cc(OCC)c1OCC | nt | -25% | 16% | 7% | nt
Cc1ccc(CN2CCC(N3CC(C)OC(C)C3)CC2)cc1 (stereo not drawn) | -24% | -18% | -4% | -21% | -13%
COc1ccc(S(=O)(=O)/N=C2/C=CC(=O)C(C)=C2C)cc1 | 1% | -10% | 0% | ? | -54%
O=C(NCC(=O)N(Cc1ccco1)C(C(=O)NC1CCCC1)c1cccnc1)c1cccs1 (stereo not drawn) | 3% | 15% | ? | -29% | -14%
CC(C)CNS(=O)(=O)c1ccc(CCC(=O)N2CCCC2)cc1 | 24% | 26% | 7% | 8% | 4%
CC[C@]1(c2ccccc2C)ON(c2ccccc2C(F)(F)F)C1=O | 7% | 0% | 5% | 56µM* | -30%
C[C@H](NC(=O)[C@@H]1CCC(=O)N1Cc1ccco1)c1ccccc1 | 0% | 0% | -2% | 50µM* | -2%
CCOC(=O)C1=CC[C@@H](c2cccc(C)c2)N(S(=O)(=O)c2ccc(C)cc2)[C@H]1C(=O)OCC | -9% | -16% | 4% | 4% | 52%
Cc1ccc(NC(=O)C2C3C=CC(O3)C2C(=O)O)c(C)c1 (stereo not drawn) | 0% | 1% | 0% | 35µM* | -16%
CCN(CC)C(=O)c1ccc2c(c1)C1C(Cl)C(Sc3ccccc3[N+](=O)[O-])CC1C(C(=O)O)N2 (stereo not drawn) | ? | -28% | -5% | 3.2µM* | -16%
CCOC(=O)C(C(=O)OCC)c1cc(Br)c2noc3c2c1C(=O)c1ccccc1-3 | -23% | 25µM* | 4% | 0.63µM* | -31%
CCCN1C(=O)C(O)(CC(=O)c2ccc(OC)c(OC)c2)c2ccccc21 (stereo not drawn) | nt | -23% | 3% | 29% | nt
CC(C)(C)c1ccc(C(=O)Nc2ccc(Cl)cc2)cc1 | 8% | 141% | -8% | -5% | -21%

From PubChem BioAssay
